This is an account of results in PubChem BioAssay.

Activity calls are given as the source filed them.

Experiment [1] has as its system Human papillomavirus type 1a protein E7 (residues 44-93). In words: small molecules binding HPV E7 44-93 – biochemical, small-molecule microarray, residues 44-93, 635 nm fluorescence, primary screen (AID 1108).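 Also: E7 fragment applied at 1 µg/mL in TBST for 1 h at 4 C; score combines spot fluorescence with its signal to noise ratio.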 The note with it: fluorescence 635 nm, higher = more signal.
A short description of experiment [2]: hepatitis C replication reporter changes, two-sided – Huh7 cells, luciferase reporter, HCV replication inhibitor project, primary screen (AID 1109).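 Also: huh7 hepatoma cells harbouring a luciferase neomycin HCV replicon reporter; luciferase luminescence as measure of HCV replicon replication; test concentration not given here.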 The note with it: Huh7 HCV replicon luciferase reporter, 48 h; higher = more signal. On the technique in general: In a reporter assay the amount or activity of a reporter protein is the signal.
The target of experiment [3] is Left-right determination factor 2 (Homo sapiens) (UniProt O00292). In words: small molecules binding LEFTY2 protein – biochemical, small-molecule microarray, 635 nm fluorescence scan, primary screen (AID 1110). The note with it: higher = more signal.
For experiment [4], the target named is Calmodulin-1 (Homo sapiens) (UniProt P0DP23). The experiment is described as follows: small molecules binding calmodulin-1 with EGTA – biochemical, small-molecule microarray, Cy5-labelled CALM1, profiling panel (AID 1111).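 Also: labelled calmodulin applied in Tris saline Tween buffer holding calcium plus EGTA and DTT.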 The note with it: Cy5-CALM1 binding fluorescence, higher = more signal.
Experiment [5] shares this target. The experiment is described as follows: small molecules binding Ca-loaded calmodulin-1 – biochemical, small-molecule microarray, Cy5-labelled CALM1, plus calcium, artefact control for SMM control-protein annotation, profiling panel (AID 1112).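 Also: score merges spot fluorescence with signal to noise from triplicate slides.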 The note with it: Cy5-CALM1 binding fluorescence, higher = more signal.
A short description of experiment [6]: probe aWnt5a binding to arrayed compounds – biochemical, biotinylated probe, 635/667 nm fluorescence, primary screen (AID 1113).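 Also: score merges 667 nm fluorescence intensity with signal-to-noise per printed feature.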 The note with it: small-molecule microarray, higher = more signal.
Experiment [7] can be described thus: probe aShh binding to arrayed compounds – biochemical, biotinylated probe, 635/667 nm fluorescence, primary screen (AID 1114).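 Also: probe is biotin-labelled aShh protein from a stem cell growth factor screen; measures binding of labelled protein to compounds printed on the slide; score merges feature fluorescence at 667 nm with signal-to-noise.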 The note with it: small-molecule microarray, higher = more signal.
The nature of experiment [8]: probe aNog binding to arrayed compounds – biochemical, biotinylated probe, 635/667 nm fluorescence, primary screen (AID 1115).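 Also: probe is biotinylated aNog protein used at 0.15 µg/mL for 1 h at 4 C; z-score combines 667 nm fluorescence of each spot with its signal to noise.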 The note with it: small-molecule microarray, higher = more signal.
Experiment [9] concerns the target Torsin-1A-interacting protein 1 (Homo sapiens) (UniProt Q5JTV8). The experiment is described as follows: compound microarray binding of lysate hLAP1 – cell lysate, small-molecule microarray, COS7 lysate, 635/667 nm fluorescence, primary screen (AID 1116). The note with it: 635 nm fluorescence, higher = more signal.
Experiment [10] concerns the target Alpha-bungarotoxin (Bungarus multicinctus) (UniProt P60615). In words: compounds binding labelled alpha-BTX control protein – biochemical, small-molecule microarray, Alexa647 label, 635/667 nm fluorescence, artefact control for SMM control protein annotation, profiling panel (AID 1117). The note with it: alpha-BTX-A647 binding fluorescence, higher = more signal.
The target in experiment [11] is Albumin (Bos taurus) (UniProt P02769). The experiment is described as follows: compounds binding labelled BSA control protein – biochemical, small-molecule microarray, Alexa647 label, 635/667 nm fluorescence, artefact control for SMM control protein annotation, profiling panel (AID 1118).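 Also: score merges 667 nm emission intensity and signal-to-noise per printed compound spot.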 The note with it: BSA-A647 binding, fluorescence 635 nm, higher = more signal.

Experiment [12] in a line: probe aXIP binding to arrayed compounds – biochemical, NeuroSMM set, 635/667 nm fluorescence, primary screen (AID 1119).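 Also: probe is the protein aXip251-270 applied at 1 µg/mL to compound-printed slides; binding of probe to printed compounds measured as 667 nm fluorescence plus signal to noise.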 The note with it: small-molecule microarray, higher = more signal, called active from +8 up or from −8 down.
The nature of experiment [13]: probe aNOTCH3 binding on compound microarray – biochemical, small-molecule microarray, 635/667 nm fluorescence, primary screen (AID 1120).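 Also: probe is a biotin-tagged antibody raised against NOTCH3 rather than NOTCH3 protein; score merges spot fluorescence near 667 nm with spot signal to noise.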 The note with it: higher = more signal.
Experiment [14] in a line: probe aNOTCH2 binding on compound microarray – biochemical, small-molecule microarray, 635/667 nm fluorescence, primary screen (AID 1121).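 Also: score merges feature fluorescence read at 667 nm with its signal to noise.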 The note with it: higher = more signal.
Experiment [15] addresses Carbonic anhydrase 2 (Homo sapiens) (UniProt P00918). The experiment is described as follows: compounds binding carbonic anhydrase 2 – biochemical, small-molecule microarray, Alexa647-labelled CAII, profiling panel (AID 1122). The note with it: CAII-A647 binding fluorescence, higher = more signal.
Experiment [16] can be described thus: COS7 lysate on small-molecule microarray, probe aHis, 635 nm (AID 1123).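 Also: z-score combines 667nm fluorescence intensity with signal-to-noise per printed compound spot.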 The note with it: COS7 cell lysate, fluorescence, higher = more signal.
The nature of experiment [17]: probe aLAP1 signal on lysate-treated microarray – cell lysate, small-molecule microarray, COS7 lysate, primary screen (AID 1124).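 Also: lysate comes from COS7 cells expressing LAP1 and is applied at 0.3 µg/mL; score merges spot fluorescence near 667 nm with signal-to-noise over triplicate slides.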 The note with it: probe aLAP1, fluorescence, higher = more signal.
The subject of experiment [18] is Sam68 (KHDRBS1). The experiment is described as follows: compounds binding KHDRBS1 protein – biochemical, small-molecule microarray, 635 nm fluorescence, primary screen (AID 1125).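 Also: score merges 667 nm channel intensity with signal to noise over triplicate slides.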 The note with it: higher = more signal.
For experiment [19], the system named is Chordin-like protein 2 (CHRDL2). In words: compounds binding chordin-like 2 – biochemical, small-molecule microarray, 635 nm fluorescence, primary screen (AID 1126).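 Also: printed compound slides probed with Chrdl2 protein at 4 µg/mL for 1 h at 4 C; score merges 667 nm emission intensity with signal to noise over three replicate slides.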 The note with it: fluorescence 635 nm, higher = more signal.
The target in experiment [20] is Concanavalin-A (Canavalia ensiformis) (UniProt P02866). In words: compounds binding concanavalin A lectin – biochemical, small-molecule microarray, Alexa647 label, 635 nm, artefact control for SMM control protein annotation, primary screen (AID 1127).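 Also: z combines 667 nm emission intensity with signal-to-noise across three replicate slides.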 The note with it: ConA-A647 binding fluorescence, higher = more signal.
Chain of Concanavalin-A (Canavalia ensiformis) (P02866 whole entry, looked up): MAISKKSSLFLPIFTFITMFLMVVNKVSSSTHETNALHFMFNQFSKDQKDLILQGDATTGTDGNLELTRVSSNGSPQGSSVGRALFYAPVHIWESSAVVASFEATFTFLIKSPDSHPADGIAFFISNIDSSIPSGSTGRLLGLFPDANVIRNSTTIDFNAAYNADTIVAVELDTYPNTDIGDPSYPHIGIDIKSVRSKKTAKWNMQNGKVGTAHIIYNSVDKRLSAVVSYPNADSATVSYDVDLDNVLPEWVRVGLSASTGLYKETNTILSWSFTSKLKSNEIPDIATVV

Chain of Torsin-1A-interacting protein 1 (Homo sapiens) (Q5JTV8 whole entry, looked up): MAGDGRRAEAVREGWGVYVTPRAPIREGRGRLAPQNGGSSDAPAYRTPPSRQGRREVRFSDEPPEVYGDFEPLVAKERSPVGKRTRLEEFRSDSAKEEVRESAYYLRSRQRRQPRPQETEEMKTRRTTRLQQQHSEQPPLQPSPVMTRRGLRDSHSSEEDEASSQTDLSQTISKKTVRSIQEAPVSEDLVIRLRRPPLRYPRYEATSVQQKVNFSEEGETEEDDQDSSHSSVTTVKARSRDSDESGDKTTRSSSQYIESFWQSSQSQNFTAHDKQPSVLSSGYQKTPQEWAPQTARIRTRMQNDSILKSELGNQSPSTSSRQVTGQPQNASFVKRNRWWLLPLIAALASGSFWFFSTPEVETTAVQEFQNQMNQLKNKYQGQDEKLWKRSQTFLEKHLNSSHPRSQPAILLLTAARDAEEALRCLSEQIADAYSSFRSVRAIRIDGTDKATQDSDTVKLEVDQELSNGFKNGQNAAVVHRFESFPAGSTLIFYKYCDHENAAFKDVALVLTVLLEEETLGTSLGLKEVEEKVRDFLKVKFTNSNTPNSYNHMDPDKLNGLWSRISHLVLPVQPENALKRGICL
Chain of Alpha-bungarotoxin (Bungarus multicinctus) (P60615 whole entry, looked up): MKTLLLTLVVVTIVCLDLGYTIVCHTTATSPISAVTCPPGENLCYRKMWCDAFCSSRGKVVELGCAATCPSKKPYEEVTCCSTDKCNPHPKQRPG
Chain of Left-right determination factor 2 (Homo sapiens) (O00292 whole entry, looked up): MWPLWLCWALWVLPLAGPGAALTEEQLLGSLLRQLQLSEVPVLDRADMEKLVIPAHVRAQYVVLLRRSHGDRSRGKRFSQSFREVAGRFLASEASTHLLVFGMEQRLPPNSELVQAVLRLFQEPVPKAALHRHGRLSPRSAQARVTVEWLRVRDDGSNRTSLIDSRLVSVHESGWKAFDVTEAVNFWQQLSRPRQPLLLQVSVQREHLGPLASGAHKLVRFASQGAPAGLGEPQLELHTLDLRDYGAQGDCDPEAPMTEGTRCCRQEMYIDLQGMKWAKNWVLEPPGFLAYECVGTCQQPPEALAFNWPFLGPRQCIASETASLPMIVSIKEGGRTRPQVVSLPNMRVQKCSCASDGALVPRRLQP
Chain of Albumin (Bos taurus) (P02769 whole entry, looked up): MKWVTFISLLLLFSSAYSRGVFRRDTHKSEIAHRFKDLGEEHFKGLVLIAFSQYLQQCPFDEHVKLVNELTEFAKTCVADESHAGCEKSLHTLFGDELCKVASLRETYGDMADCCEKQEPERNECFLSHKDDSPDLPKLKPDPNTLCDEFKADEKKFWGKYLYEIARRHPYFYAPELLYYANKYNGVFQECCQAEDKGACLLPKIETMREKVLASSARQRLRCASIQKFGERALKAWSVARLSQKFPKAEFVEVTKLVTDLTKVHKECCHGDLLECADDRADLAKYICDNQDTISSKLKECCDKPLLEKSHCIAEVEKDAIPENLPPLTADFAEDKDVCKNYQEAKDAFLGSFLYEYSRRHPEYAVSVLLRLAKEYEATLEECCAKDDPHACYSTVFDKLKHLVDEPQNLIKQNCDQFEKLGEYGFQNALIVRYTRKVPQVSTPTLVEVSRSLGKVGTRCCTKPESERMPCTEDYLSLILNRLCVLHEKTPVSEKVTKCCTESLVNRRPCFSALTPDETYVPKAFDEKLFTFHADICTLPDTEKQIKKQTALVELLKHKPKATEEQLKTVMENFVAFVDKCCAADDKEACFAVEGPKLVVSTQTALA

On to `COCCOC(=O)N1C(=O)[C@@]2(c3cc(C#Cc4ccc(OC)cc4)ccc31)[C@H](c1ccc(O)cc1)N1[C@H](c3ccccc3)[C@H](c3ccccc3)OC(=O)[C@H]1[C@@H]2C(=O)NC[C@H](O)c1ccccc1`, for which the composite z-score in experiment [1] is 1.44; in experiment [3], 0.598; in experiment [4], 1.18; in [5], -0.209; in experiment [6], 0.0809; in experiment [7], 0.692. The composite z-score was -0.467 in experiment [8]; 0.681 in experiment [9]; 1.54 in experiment [10]; 0.298 in [11]; 0.385 in experiment [13]; -0.0878 in [14]. Besides, the composite z-score is 0.317 in experiment [15]; 1.04 in [16]; 0.693 in experiment [17]; 1.29 in experiment [18]; 0.374 in [19]; 1.17 in experiment [20]. The molecule further displayed a z-score in experiment [2] of -2.2. Moreover, the composite Z-score in experiment [12] was 0.434 (inactive).

Consider `[N-]=[N+]=Nc1ccccc1[C@H]1OC(c2ccc(OCCCO)cc2)=N[C@@]1(Cc1ccccc1)C(=O)O`, for which the composite z-score in [1] was 1.46; in experiment [3] it was -0.271; in experiment [4], 0.577; in experiment [5] it was -0.0461; in experiment [6], 0.0375; in [7] it was 0.483. Further, the composite z-score in experiment [8] was -0.0277; in [9], 0.826; in [10] it was 2.07; in experiment [11], 0.59; in experiment [13], 0.196; in experiment [14], -0.146. Besides, the composite z-score in experiment [15] is 0.344; in experiment [16], 1.64; in experiment [17], 0.0378; in experiment [18], 1.31; in experiment [19] it was -0.392; in [20], 0.619. This molecule also gave a z-score in experiment [2] of 1.09. Moreover, in experiment [12], the composite Z-score is -0.001 (inactive).

In the case of `O=C1O[C@@H](c2ccccc2)[C@@H](c2ccccc2)N2[C@@H](c3ccc(OCCO)cc3)[C@]3(C(=O)Nc4ccccc43)[C@@H](C(=O)NC[C@H](O)c3ccccc3)[C@H]12`, the composite z-score in experiment [1] was 1.28; in experiment [3], 1.04; in [4], 0.158; in [5] it was 0.0233; in experiment [6], -0.0768; in experiment [7], -0.2. The composite z-score in experiment [8] is 0.0597; in experiment [9] it was 1.3; in experiment [10], 0.362; in experiment [11], 0.393; in experiment [13] it was 0.0519; in experiment [14], -0.0649. For the same molecule, the composite z-score in experiment [15] amounted to 0.549; in experiment [16] it was 1.67; in experiment [17], 0.759; in experiment [18], 0.989; in experiment [19], 0.895; in experiment [20], 0.999. For the same molecule, the z-score in experiment [2] was -2.1. The composite Z-score in [12] was 0.312 (inactive).

`CCCCC(=C=CC[C@@H](O)c1ccccc1OCCO)CCO`: the composite z-score in experiment [1] was -0.0803; in experiment [3], -0.855; in [4] it was 0.184; in experiment [5] it was 0.23; in [6] it was -0.147; in experiment [7] it was -0.366. Besides, the composite z-score is -0.034 in [8]; 0.212 in experiment [9]; -0.0423 in [10]; 0.694 in experiment [11]; -0.0321 in experiment [13]; -0.0928 in experiment [14]. Further, the composite z-score was 0.726 in experiment [15]; 1.1 in experiment [16]; 0.257 in experiment [17]; 0.0301 in experiment [18]; -0.638 in experiment [19]; -0.382 in experiment [20]. The molecule also returned a z-score in experiment [2] of -0.23. For the same molecule, in experiment [12], the composite Z-score was 0.35 (inactive).

For the molecule `O=C(C1N=C(c2ccc(OCCCO)cc2)N(c2ccccc2)O1)N1CCOCC1` (stereo not given), the composite z-score in experiment [1] is 1.37; in experiment [3], 0.677; in [4], 1.29; in experiment [5] it was 0.335; in [6] it was -0.0445; in experiment [7] it was 0.465. Besides, the composite z-score in experiment [8] is -0.492; in experiment [9] it was 0.832; in [10], 1.12; in experiment [11] it was 0.709; in experiment [13], 0.237; in experiment [14], -0.0843. Besides, the composite z-score was 0.557 in [15]; 1.54 in experiment [16]; 0.255 in [17]; 1.32 in experiment [18]; -0.114 in experiment [19]; 0.488 in [20]. The same molecule returned a z-score in experiment [2] of -2.11. For the same molecule, the composite Z-score in experiment [12] was 0.0285 (inactive).
